Screening results: PubChem BioAssay, National Center for Advancing Translational Sciences (NCATS)
IP6K1 inh – IP6K1 kinase inhibition | IP6K1 kinase, ADP-Glo luminescence, 2 h; active compounds read low | AID 1645851 | activity change, % (series mostly up to about 58 µM) | 0.81% of 140,000 active | Q92551; in the data active means activity change below about -25%; further: on the % scale 0 is the no-effect control and ±100 the full control effect
Target sequence (Q92551 whole entry, looked up): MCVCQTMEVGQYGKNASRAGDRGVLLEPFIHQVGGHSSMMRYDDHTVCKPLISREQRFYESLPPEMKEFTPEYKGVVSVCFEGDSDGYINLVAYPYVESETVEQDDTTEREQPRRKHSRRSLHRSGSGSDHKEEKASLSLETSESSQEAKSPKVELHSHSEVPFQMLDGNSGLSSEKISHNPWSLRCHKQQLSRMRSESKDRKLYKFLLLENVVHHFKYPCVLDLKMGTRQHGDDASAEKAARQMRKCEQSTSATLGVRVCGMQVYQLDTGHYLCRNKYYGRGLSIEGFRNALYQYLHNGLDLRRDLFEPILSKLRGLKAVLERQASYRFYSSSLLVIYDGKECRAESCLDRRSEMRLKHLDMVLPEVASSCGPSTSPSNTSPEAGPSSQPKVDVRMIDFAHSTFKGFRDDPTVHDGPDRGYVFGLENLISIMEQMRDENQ
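ADP-Glo luminescence measures ADP made by human IP6K1 during a 2 h RT reaction with ATP/IP6 (mix at 1.3 mM/130 uM); top library doses 57.5 and 19.1 uM final.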
HEK293 viab – reduces viability of HEK-293 SNCA reporter cells; HEK-293-SNCA-luc viability, GF-AFC fluorescence, 24 h; AID 1671193; 0.12% of 150,000 active; Potency, µM (top dose mostly 57.1 µM), inactives show at the top dose activity change, negative = cytotoxicity, most hits filed as cytotoxic;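 further: potency means the concentration at half of the fitted maximal effect; 0% = DMSO-treated cells and -100% = medium-only wells without cells; nearly all actives have a fitted effect of over 30% in size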
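HEK-293-SNCA-luc cells (1500/well) plated 24 h, then exposed 24 h to a dilution series; GF-AFC added 30 min at 37C, fluorescence 405/540 nm; normalised to medium-only and DMSO wells, Hill fit.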
KDM5B inh – blocks human KDM5B histone demethylase activity | 2.6% of 220,000 active | KDM5B demethylase, FDH-coupled NADH fluorescence (FDH is formaldehyde dehydrogenase) | Q9UGL1 | Potency, µM (titrated, usually from 57.7 µM), actives largely listed as inhibitors | AID 1347165; further: potency means the concentration at half of the fitted maximal effect; 0% is about no effect; nearly all actives have a fitted effect of over 70% in size
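Coupled FDH/NAD⁺ fluorescence readout. KDM5BΔAP 200 nM final; compound titration, 10 min RT preincubation; substrate mix 12.5 µM H3K4me3, 25 µM 2-OG, 50 µM Fe(II), 100 µM ascorbate, 0.25 mM NAD⁺, 0.25 U/mL FDH; ΔRFU over 30 min.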
SNCA expr inhib – inhibitors of alpha-synuclein (SNCA) gene expression. HEK-293 SNCA-luciferase knock-in, luminescence, 24 h. Potency, µM (top dose mostly 57.2 µM), for inactives: at the highest dose activity change, negative = inhibition, hits mostly inhibitors. 0.17% of 140,000 active;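 further: potency means the concentration at half of the fitted maximal effect; plate controls were DMSO cells for no effect and cell-free wells for full effect; nearly all actives have a fitted effect of over 45% in size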
Active calls of the source: *; i = inactive; ? = inconclusive; / = no result shown; [ ] = remark or other dose. Rows were chosen to be rich in hits. Some 3% of all compounds tested hit in one or more screens of this group. Unless noted, the call rests on the fitted dose curve; in most records, active means well fitted curve in the direction sought with a large enough effect; inconclusive means small, poorly fitted or top-dose-only effect, or another doubt; inactive means no such curve, though single readings can be large; an effect the other way counts as inactive or inconclusive.

SMILES | IP6K1 inh | HEK293 viab | KDM5B inh | SNCA expr inhib
O=[N+]([O-])c1cc(-c2nc(-c3ccccc3)no2)ccc1N1CCCCC1 | 7.7 | 6.8% | i | 10µM*
Cn1ncc2c(C(=O)NCc3ccccn3)cc(-c3ccsc3)nc21 | -8.8 | -3.5%[87.6 µM] | / | 6.5%[87.6 µM]
Cc1cn2nc(C(=O)Nc3ccc(N(C)C)cc3)cc2c(N2CCSCC2)n1 | 5.8 | -18.4% | i | 54.1%
Cc1c(-c2ccccc2F)[nH]c2ccc(CNC(=O)C3C=CCN3)cc12 (stereo not given) | -17.2 | 5.4% | 28.2µM* | 40.2%
CCOc1nccnc1NC1CCN(C(=O)c2ccnn2CC)CC1 | -2.4 | -1.7% | 28.2µM* | -2.4%
CCC/C=C/C(=O)O[C@H]1CC(C)(C)CC2[C@@]13[C@H](O)C[C@]1(C)[C@@]2(CCC2[C@@]4(C)CC[C@H](O[C@@H]5O[C@H](C(=O)O)[C@@H](O)[C@H](O[C@@H]6O[C@H](CO)[C@H](O)[C@H](O)[C@H]6O[C@@H]6O[C@@H](C)[C@H](O)[C@@H](O)[C@H]6O[C@@H]6OC[C@](O)(CO)[C@H]6O)[C@H]5O[C@@H]5O[C@H](CO)[C@H](O)[C@H](O)[C@H]5O)C(C)(C)C4CC[C@]21C)O[C@H]3O (stereo not given in full) | -4.7 | -13.7%[12.5 µM] | / | /
CCCc1noc(-c2cccn3c(CNC(=O)c4ccc(F)cc4Cl)nnc23)n1 | 4.0 | 5.8% | 14.1µM* | ?
COc1ccc(CCNC(=O)c2ccc3nnc(C4CCCC4)n3c2)cc1 | -2.1 | -1.6% | / | -32.9%
Cc1ccc(NC(=O)c2oc3ccccc3c2NC(=O)c2cc(=O)c3ccccc3o2)cc1 | / | / | i | /
Cc1nn(-c2ccccc2)c2c1C(C1CC1)N(C1CN(C(=O)c3ccc(Cl)nc3)C1)C2=O (stereo not given) | 12.5 | / | / | /
CCc1[nH]c2ccc(CNC(=O)C3CC(=O)Nc4ccccc43)cc2c1C (stereo not given) | -3.9 | 1.8% | i | 22.7%
CC(C)c1ccc(N2C(=O)[C@@H]3C[C@@H](NC(=O)C4CCN(c5nccc(C(F)(F)F)n5)CC4)CCN3C2=O)cc1 | 8.0 | -12.1% | 28.2µM* | -1.0%
COc1c(Cl)cc(C(=O)Nc2cc(-c3nc4ccccc4[nH]3)ccc2C)cc1Cl | -3.5 | -17.0% | ? | ?
O=C(NCc1ccc(F)cc1)N1CCc2nnc(C3CC3)n2CC1 | 13.0 | -7.0% | / | 24.6%
CCOCC(=O)N1CCC(Oc2ncccc2C(=O)N2CCCCC2)C1 (stereo not given) | 14.9 | 1.7% | i | 1.7%
O=C(NCCc1ccccc1F)c1nc2sccn2c1-c1cccc(C(F)(F)F)c1 | 4.8 | ? | / | ?
Cc1ccc(C)c(NC(=O)c2cc3c(N4CCSCC4)nc(C)cn3n2)c1 | -0.8 | -0.3% | 31.6µM* | 7.2%
CCOc1ccccc1CN(CCc1ccc2c(c1)OCO2)Cc1cccc(OC)c1OC | -1.0 | -26.9% | ? | ?
COc1cccc(C(=O)N2CCCC(Cc3nc(C4CCOCC4)no3)C2)c1 (stereo not given) | 0.0 | 3.4% | i | 2.6%
Cc1n[nH]c(C)c1C(NC(=O)c1c(C)c2cccc(C)c2n1C)C(=O)O (stereo not given) | -6.4 | 3.7% | i | -2.6%
COc1ccc(CNC(=O)c2cc3n(n2)CC(c2ccc4c(c2)OCO4)OC3)cc1OC (stereo not given) | -6.8 | -7.5% | 25.1µM* | -15.7%
O=C(CCc1nc(-c2ccncc2)no1)Nc1ccc(N2CCOCC2)cc1 | / | / | i | /
CN(c1cc(=O)c2ccnc(-c3ccc(O)c(F)c3)c2o1)C1CCOCC1 | 23.8 | -9.4%[87.6 µM] | 31.6µM* | 57.6%[87.6 µM]
COC(=O)CNC(=O)c1nc(-c2cccc(C(F)(F)F)c2)c2ccccn12 | 11.2 | 5.9% | 14.1µM* | 1.5%
C#CCNC(=O)c1cn2cc(-c3ccc(C(F)(F)F)cc3)sc2n1 | -4.4 | -11.1%[87.6 µM] | / | 87.4%[87.6 µM]
SMILES | IP6K1 inh | HEK293 viab | KDM5B inh | SNCA expr inhib
O=C(NC1CCN(c2nccc(Nc3ccccc3F)n2)CC1)c1ccccc1Cl | -3.1 | -14.4%[12.5 µM] | / | 3.2%
COc1ccc(NC(=O)CCc2ccnc(N3CCCC3)c2)c(C)c1 | -17.4 | -13.8% | 25.1µM* | 7.9%
CN(C)C(=O)CNC(=O)c1cccc(-c2ccc(C(F)(F)F)cc2)c1 | -4.0 | 1.4%[12.5 µM] | / | ?
O=C(CSc1nnc2[nH]c(=O)c(Cc3ccccc3)nn12)Nc1cccc(Cl)c1 | / | / | i | /
N#Cc1cccc(-c2ccnc(N[C@H]3CO[C@H]4[C@@H]3OC[C@H]4OC(=O)Nc3ccccc3)n2)c1 | 8.2 | -2.2% | i | 68.8%
CC1CCc2noc(NC(=O)COc3ccc(C(C)(C)C)cc3)c2C1 (stereo not given) | / | / | i | /
O=C(N[C@H]1C[C@H]2C(=O)NC[C@@H](CCC(=O)N3CCN(c4ccccn4)CC3)N2C1)C1CC1 | 1.3 | 5.5% | 31.6µM* | -4.6%
COc1ccc(OCC(O)CN2CCN(c3ncccn3)CC2)cc1 (stereo not given) | / | / | i | /
